Laboratory results as given in PubChem BioAssay (Tox21).
Records with an inconclusive call do not appear. Where a call stands in place of a potency, no number is given. Activity calls are given as the source filed them. The call rests on the fitted dose curve; in most records, active means well fitted inhibition curve with a large enough effect in the repeat runs; inconclusive means weak or mixed curves; inactive means no such curve, though single readings can be large or run the other way. Where a SMILES comes first, the peptide text is derived from it.

Molecular target: Cytochrome P450 3A4 (Homo sapiens) (UniProt P08684)
Test: Cytochrome P450 Family 3 Subfamily A Member 4 (CYP3A4) small molecule antagonists: luciferase reporter qHTS assay (AID 1671201); further: nearly all actives have a fitted effect of over 50% in size
Conditions: P450-Glo CYP3A4 enzyme, luciferin luminescence, 1 h; series mostly up to 115 µM
Excerpt: National Center for Advancing Translational Sciences [NCATS]
U.S. Environmental Protection Agency [EPA]
National Institutes of Environmental Health Sciences [NIEHS]
National Toxicology Program [NTP]
U.S. Food and Drug Administration [FDA]
Cytochrome P450 (CYP) enzymes are membrane-bound hemeproteins that play a key role in metabolism of drugs and xenobiotics. Evaluation of the effect of chemicals on CYP isozymes is useful to minimize the adverse drug reactions and toxicities in drug development process. Tox21 chemicals were tested for their effect on CYP enzyme activities by using P450-Glo (TM) screening systems (Promega Corporation, Madison, WI). These systems provide a luminescent method containing proluciferin substrates and are converted to luciferin products by CYP isozymes. The luciferin products formed are detected with a luciferin detection reagent, and the amount of light produced is proportional to CYP activity. P450-Glo (TM) CYP3A4 screening system (Catalog. No. V9910) was used to detect the compounds that interfere in CYP3A4 activity. The positive control compound used for CYP3A4 assay is ketoconazole (Sigma-Aldrich, St. Louis, MO).
Tox21 Assay Protocol Summary:
Two ul of enzyme-substrate mix was dispensed into medium binding white/solid 1536-well plates (Greiner Bio-One North America Inc., Monroe, NC) using a BioRaptr Flying Reagent Dispenser (FRD, Beckman Coulter, Brea, CA). Compounds dissolved in DMSO and positive control (ketoconazole) were transferred to the assay plates at 23 nl using a Pintool station (Wako, San Diego, CA). The assay plates were incubated at room temperature for 10 min. Then 2 ul of NADPH regeneration solution was added to each well of the assay plates using an FRD and incubated at room temperature for 1 h. The reaction was stopped by adding 4 ul of detection reagent using an FRD and after 20 min incubation at room temperature the luminescence signal was measured using a ViewLux plate reader (Perkin Elmer, Shelton, CT). Data were expressed as relative luminescence units.
Potency means the concentration at half of the fitted maximal effect.

Chain of Cytochrome P450 3A4 (Homo sapiens) (P08684 whole entry, looked up): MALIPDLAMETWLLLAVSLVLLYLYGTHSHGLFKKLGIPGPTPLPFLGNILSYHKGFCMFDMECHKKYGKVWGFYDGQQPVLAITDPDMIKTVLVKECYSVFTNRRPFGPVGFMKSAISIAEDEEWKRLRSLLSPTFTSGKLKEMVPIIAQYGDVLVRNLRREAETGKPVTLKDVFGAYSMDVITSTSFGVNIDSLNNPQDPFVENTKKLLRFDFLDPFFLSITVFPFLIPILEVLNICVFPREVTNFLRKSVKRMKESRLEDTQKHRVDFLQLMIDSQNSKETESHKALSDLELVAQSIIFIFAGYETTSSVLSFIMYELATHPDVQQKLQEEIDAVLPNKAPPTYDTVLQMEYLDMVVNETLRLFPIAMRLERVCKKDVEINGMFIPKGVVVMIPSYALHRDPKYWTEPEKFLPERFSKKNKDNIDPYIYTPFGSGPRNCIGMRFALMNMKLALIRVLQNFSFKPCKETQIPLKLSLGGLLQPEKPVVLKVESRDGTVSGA

Row | SMILES | Potency | activity change, negative = inhibition
1 | CC1CCc2c(N3CCC(O)CC3)c(F)cc3c(=O)c(C(=O)O)cn1c23 (stereo not given) | inactive | 
2 | CCOC(=O)CC1(C)OCC(C)O1 (stereo not given) | inactive | 
3 | Cc1ccc(C(C)NC(=O)[C@@H](NC(=O)OC(C)C)C(C)C)cc1 (stereo not given in full) | 3.55 µM (active) | 
4 | CCN(CC)CCN | inactive | 
5 | COP(=O)(O)OP(=O)(O)OC | inactive | 
6 | NCC1(Cc2noc(=O)[nH]2)CCCCC1 | inactive | 
7 | CNCCS(=O)(=O)O | inactive | 
8 | C/C=C(\C)C(C)=O | inactive | 
9 | COC(=O)c1ccccc1C(=O)O | inactive | 
10 | C=CCCCCCCCC | inactive | 
11 | CC(C)C1OCCN1CCOC(=O)NCCCCCCNC(=O)OCCN1CCOC1C(C)C (stereo not given) | 10 µM (active) | 
12 | O=C=NCC1CCCC(CN=C=O)C1 (stereo not given) | 2.83 µM (active) | 
13 | C=C(C)C1CC=C(C)C(=O)C1 (stereo not given) | inactive | 
14 | Cn1c(=O)c2[nH]c(Br)nc2n(C)c1=O | inactive | 
15 | COc1ccc(CCO)cc1 | inactive | 
16 | CCCCCCCCCCCCCBr | inactive | 
17 | CC(=O)C(C)O (stereo not given) | inactive | 
18 | COCCc1ccccn1 | inactive | 
19 | Cc1c(C(=O)c2c[nH]n(C)c2=O)ccc(S(C)(=O)=O)c1C1=NOCC1 | inactive | 
20 | COC(=O)c1cccc(Cl)c1 | inactive | 

Row | SMILES | Potency | activity change, negative = inhibition
21 | N[C@@H](CSCCCO)C(=O)O |  | 15.6% [at 23.6 µM] (inactive)
22 | CCCSSCCC | inactive | 
23 | O=C(O)[C@H](O)c1ccccc1 | inactive | 
24 | CC(=O)N[C@@H](CO)C(=O)N[C@@H](CC(=O)O)C(=O)N[C@@H](CCCCN)C(=O)N1CCC[C@H]1C(=O)O (Ac-SDKP-OH) | inactive | 
25 | Cc1c(NC(=O)c2cccnc2)c(=O)n(-c2ccccc2)n1C | inactive | 
26 | C=CCCCC | inactive | 
27 | CC1(C)[C@H]2CC[C@](C)(C2)[C@H]1O | inactive | 
28 | O=Cc1ccccc1Cl | inactive | 
29 | CC(S)C(C)S (stereo not given) | inactive | 
30 | Cc1ncc([N+](=O)[O-])n1CC(C)O (stereo not given) | inactive | 
31 | OC[C@@H](O)C(O)[C@@H](O)CO (stereo not given in full) | inactive | 
32 | O=S(=O)(O)c1ccc2c(N=Nc3ccc(S(=O)(=O)O)c4ccccc34)c(O)c(S(=O)(=O)O)cc2c1 |  | 1.51% [at 10.5 µM] (inactive)
33 | CC(=O)C1C(=O)C=C(C)OC1=O (stereo not given) | inactive | 
34 | CN(C)CCCCl | inactive | 
35 | O=C(O)CONC(=O)c1ccccc1 | inactive | 
36 | CCCC(=O)OCCC(C)CCC=C(C)C (stereo not given) | 4.48 µM (active) | 
37 | CC(C)NC(=O)c1ccc(C=O)cc1 | inactive | 
38 | CC(=O)c1cc(C)oc1C | inactive | 
39 | O=C[O][Al]([O]C=O)[O]C=O | inactive | 
40 | CCC(C)OC(C)CC (stereo not given) | inactive | 
